Our source for the composite z-score and z-score values is PubChem BioAssay.

For experiment [1], the system named is Plasmodium falciparum Sir2 (PF13_0152, Sir2A). Description: Plasmodium falciparum Sir2A binding compounds – biochemical, small-molecule microarray, 635 nm fluorescence, primary screen (AID 1098).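 Also: score merges spot fluorescence intensity with its signal-to-noise ratio.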 The settings on record: fluorescence 635 nm, higher = more signal.
The nature of experiment [2]: probe aDKK1 binding to arrayed compounds – biochemical, biotinylated probe, 635/667 nm fluorescence, primary screen (AID 1099).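 Also: score merges 667nm spot fluorescence with signal to noise across triplicate slides.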 The settings on record: small-molecule microarray, higher = more signal.
Experiment [3] in a line: probe aCHRDL2 binding to arrayed compounds – biochemical, biotinylated probe, 635/667 nm fluorescence, primary screen (AID 1100). The settings on record: small-molecule microarray, higher = more signal.
Experiment [4] is described as follows: change in splice reporter luminescence, either direction, cell-based, HEK293, spliceosome inhibition project, primary screen (AID 1101).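 Also: HEK293 cells carrying a splicing-competent luciferase reporter gene; test concentration not given here.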 To be noted: HEK293 splicing luciferase reporter, 24 h, higher = more signal, called active from +8 up or from −8 down. For orientation: A reporter such as luciferase makes a cellular process visible.
Experiment [5] concerns the target Fibroblast growth factor 10 (Homo sapiens) (UniProt O15520). Description: compounds binding fibroblast growth factor 10 – biochemical, small-molecule microarray, 635 nm fluorescence, primary screen (AID 1102). To be noted: FGF10 binding, fluorescence 635 nm, higher = more signal.
The subject of experiment [6] is glycogen synthase kinase-3 (GSK3A per assay name; protocol says GSK3B). Description: compounds binding glycogen synthase kinase-3 – biochemical, small-molecule microarray, 635 nm fluorescence, GSK3A, primary screen (AID 1103). Also: the record names both GSK3A and GSK3B. To be noted: fluorescence 635 nm, higher = more signal.
Experiment [7] addresses Epidermal growth factor receptor (Homo sapiens) (UniProt P00533). Description: compounds binding epidermal growth factor receptor – biochemical, small-molecule microarray, 635 nm fluorescence, primary screen (AID 1104).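 Also: score merges 667 nm emission intensity with spot signal to noise over triplicate slides.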 To be noted: EGFR binding, higher = more signal.
Experiment [8] addresses Follistatin-related protein 3 (Homo sapiens) (UniProt O95633). Description: compounds binding follistatin-related protein 3 – biochemical, small-molecule microarray, 635 nm fluorescence, primary screen (AID 1105).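 Also: score merges emission near 667 nm and signal to noise per printed spot across three slides.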 To be noted: FSTL3 binding, higher = more signal.
The target of experiment [9] is Dickkopf-related protein 1 (Homo sapiens) (UniProt O94907). Description: small molecules binding DKK1 protein – biochemical, small-molecule microarray, 635 nm fluorescence scan, primary screen (AID 1106).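 Also: score merges emission near 667 nm with signal to noise over three replicate slides.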 To be noted: higher = more signal.
The subject of experiment [10] is Inhibin beta A chain (activin A). Description: small molecules binding activin A – biochemical, small-molecule microarray, 635 nm fluorescence scan, primary screen (AID 1107).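 Also: mouse activin A protein probed at 4.33 µg/mL on printed slides; score merges bound-protein fluorescence near 667 nm with spot signal-to-noise.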 To be noted: INHBA, higher = more signal.
Experiment [11] has as its system Human papillomavirus type 1a protein E7 (residues 44-93). Description: small molecules binding HPV E7 44-93 – biochemical, small-molecule microarray, residues 44-93, 635 nm fluorescence, primary screen (AID 1108).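 Also: E7 fragment applied at 1 µg/mL in TBST for 1 h at 4 C; score combines spot fluorescence with its signal to noise ratio.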 The settings on record: fluorescence 635 nm, higher = more signal.
Experiment [12] in a line: hepatitis C replication reporter changes, two-sided – Huh7 cells, luciferase reporter, HCV replication inhibitor project, primary screen (AID 1109).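 Also: huh7 hepatoma cells harbouring a luciferase neomycin HCV replicon reporter; luciferase luminescence as measure of HCV replicon replication; test concentration not given here.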 The settings on record: Huh7 HCV replicon luciferase reporter, 48 h; higher = more signal.
The target of experiment [13] is Left-right determination factor 2 (Homo sapiens) (UniProt O00292). Description: small molecules binding LEFTY2 protein – biochemical, small-molecule microarray, 635 nm fluorescence scan, primary screen (AID 1110). The settings on record: higher = more signal.
The target of experiment [14] is Calmodulin-1 (Homo sapiens) (UniProt P0DP23). Description: small molecules binding calmodulin-1 with EGTA – biochemical, small-molecule microarray, Cy5-labelled CALM1, profiling panel (AID 1111).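 Also: labelled calmodulin applied in Tris saline Tween buffer holding calcium plus EGTA and DTT.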 The settings on record: Cy5-CALM1 binding fluorescence, higher = more signal.
Experiment [15] shares this target. Description: small molecules binding Ca-loaded calmodulin-1 – biochemical, small-molecule microarray, Cy5-labelled CALM1, plus calcium, artefact control for SMM control-protein annotation, profiling panel (AID 1112).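 Also: score merges spot fluorescence with signal to noise from triplicate slides.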 The settings on record: Cy5-CALM1 binding fluorescence, higher = more signal.
Experiment [16] in a line: probe aWnt5a binding to arrayed compounds – biochemical, biotinylated probe, 635/667 nm fluorescence, primary screen (AID 1113).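 Also: score merges 667 nm fluorescence intensity with signal-to-noise per printed feature.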 The settings on record: small-molecule microarray, higher = more signal.
Experiment [17] is described as follows: probe aShh binding to arrayed compounds – biochemical, biotinylated probe, 635/667 nm fluorescence, primary screen (AID 1114).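 Also: probe is biotin-labelled aShh protein from a stem cell growth factor screen; measures binding of labelled protein to compounds printed on the slide; score merges feature fluorescence at 667 nm with signal-to-noise.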 To be noted: small-molecule microarray, higher = more signal.
Experiment [18] is described as follows: probe aNog binding to arrayed compounds – biochemical, biotinylated probe, 635/667 nm fluorescence, primary screen (AID 1115).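 Also: probe is biotinylated aNog protein used at 0.15 µg/mL for 1 h at 4 C; z-score combines 667 nm fluorescence of each spot with its signal to noise.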 The settings on record: small-molecule microarray, higher = more signal.
Experiment [19] has as its target Torsin-1A-interacting protein 1 (Homo sapiens) (UniProt Q5JTV8). Description: compound microarray binding of lysate hLAP1 – cell lysate, small-molecule microarray, COS7 lysate, 635/667 nm fluorescence, primary screen (AID 1116). The settings on record: 635 nm fluorescence, higher = more signal.
Experiment [20] concerns the target Alpha-bungarotoxin (Bungarus multicinctus) (UniProt P60615). Description: compounds binding labelled alpha-BTX control protein – biochemical, small-molecule microarray, Alexa647 label, 635/667 nm fluorescence, artefact control for SMM control protein annotation, profiling panel (AID 1117). To be noted: alpha-BTX-A647 binding fluorescence, higher = more signal.

Structures are written as SMILES. The source made the active and inactive calls.

Sequence of Epidermal growth factor receptor (Homo sapiens) (P00533 whole entry, looked up): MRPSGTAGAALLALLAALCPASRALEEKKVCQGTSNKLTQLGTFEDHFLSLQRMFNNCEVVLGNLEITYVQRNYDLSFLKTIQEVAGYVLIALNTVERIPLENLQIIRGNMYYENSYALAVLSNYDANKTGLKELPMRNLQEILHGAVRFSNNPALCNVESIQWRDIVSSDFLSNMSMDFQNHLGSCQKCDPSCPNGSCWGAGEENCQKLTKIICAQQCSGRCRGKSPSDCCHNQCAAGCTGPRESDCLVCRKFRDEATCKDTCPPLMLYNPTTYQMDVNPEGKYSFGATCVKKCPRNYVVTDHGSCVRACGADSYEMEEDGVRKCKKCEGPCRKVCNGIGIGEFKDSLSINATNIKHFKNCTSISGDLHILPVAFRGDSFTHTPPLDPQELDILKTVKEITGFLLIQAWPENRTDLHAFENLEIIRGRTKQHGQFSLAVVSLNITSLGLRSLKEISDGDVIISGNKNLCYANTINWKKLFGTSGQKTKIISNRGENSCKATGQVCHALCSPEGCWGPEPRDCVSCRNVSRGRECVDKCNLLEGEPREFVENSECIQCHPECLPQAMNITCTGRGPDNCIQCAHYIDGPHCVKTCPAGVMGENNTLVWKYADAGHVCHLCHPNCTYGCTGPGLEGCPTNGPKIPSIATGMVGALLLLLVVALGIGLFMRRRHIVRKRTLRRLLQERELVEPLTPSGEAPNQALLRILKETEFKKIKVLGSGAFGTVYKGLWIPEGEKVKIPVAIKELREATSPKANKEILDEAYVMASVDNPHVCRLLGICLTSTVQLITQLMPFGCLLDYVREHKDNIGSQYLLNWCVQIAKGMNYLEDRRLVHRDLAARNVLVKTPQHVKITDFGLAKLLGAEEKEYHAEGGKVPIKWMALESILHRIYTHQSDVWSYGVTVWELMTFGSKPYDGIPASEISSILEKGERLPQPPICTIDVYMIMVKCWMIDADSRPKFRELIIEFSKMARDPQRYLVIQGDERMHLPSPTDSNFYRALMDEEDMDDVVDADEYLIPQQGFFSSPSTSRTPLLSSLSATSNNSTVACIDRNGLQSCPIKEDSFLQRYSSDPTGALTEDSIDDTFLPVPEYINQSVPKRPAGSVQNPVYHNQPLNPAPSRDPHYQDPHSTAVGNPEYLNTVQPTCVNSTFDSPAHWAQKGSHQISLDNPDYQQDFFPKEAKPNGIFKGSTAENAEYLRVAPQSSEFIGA
Sequence of Left-right determination factor 2 (Homo sapiens) (O00292 whole entry, looked up): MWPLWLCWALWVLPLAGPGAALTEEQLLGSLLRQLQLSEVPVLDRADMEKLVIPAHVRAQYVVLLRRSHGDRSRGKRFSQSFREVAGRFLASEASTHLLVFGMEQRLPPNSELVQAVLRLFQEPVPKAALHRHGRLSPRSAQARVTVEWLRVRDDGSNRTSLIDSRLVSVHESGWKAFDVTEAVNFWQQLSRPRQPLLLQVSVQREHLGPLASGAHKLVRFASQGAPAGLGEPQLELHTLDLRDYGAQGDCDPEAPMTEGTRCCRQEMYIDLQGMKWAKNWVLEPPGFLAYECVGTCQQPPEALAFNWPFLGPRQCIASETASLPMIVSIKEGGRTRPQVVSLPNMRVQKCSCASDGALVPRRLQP
Sequence of Torsin-1A-interacting protein 1 (Homo sapiens) (Q5JTV8 whole entry, looked up): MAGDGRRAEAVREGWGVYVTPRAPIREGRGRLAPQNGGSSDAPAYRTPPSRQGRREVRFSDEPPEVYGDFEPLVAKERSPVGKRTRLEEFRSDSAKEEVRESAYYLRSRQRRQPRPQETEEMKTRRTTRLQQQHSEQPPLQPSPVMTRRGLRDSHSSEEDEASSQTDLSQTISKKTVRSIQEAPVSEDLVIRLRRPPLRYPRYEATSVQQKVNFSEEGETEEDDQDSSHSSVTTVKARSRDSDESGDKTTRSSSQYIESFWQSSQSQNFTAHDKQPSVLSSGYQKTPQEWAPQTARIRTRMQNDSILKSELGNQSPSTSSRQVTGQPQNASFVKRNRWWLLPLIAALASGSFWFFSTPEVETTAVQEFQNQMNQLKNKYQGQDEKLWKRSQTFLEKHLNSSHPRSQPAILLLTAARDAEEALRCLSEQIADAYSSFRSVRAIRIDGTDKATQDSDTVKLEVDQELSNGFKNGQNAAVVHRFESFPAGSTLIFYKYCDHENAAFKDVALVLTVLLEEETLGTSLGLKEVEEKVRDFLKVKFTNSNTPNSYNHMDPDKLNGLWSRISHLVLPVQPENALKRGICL
Sequence of Follistatin-related protein 3 (Homo sapiens) (O95633 whole entry, looked up): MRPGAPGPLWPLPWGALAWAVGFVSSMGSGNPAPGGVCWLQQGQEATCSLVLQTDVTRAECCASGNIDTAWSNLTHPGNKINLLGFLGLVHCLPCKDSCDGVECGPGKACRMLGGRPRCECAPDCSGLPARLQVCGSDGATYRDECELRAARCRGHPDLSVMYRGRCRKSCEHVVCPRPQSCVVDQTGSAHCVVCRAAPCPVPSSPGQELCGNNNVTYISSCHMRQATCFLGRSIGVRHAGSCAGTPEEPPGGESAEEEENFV
Sequence of Alpha-bungarotoxin (Bungarus multicinctus) (P60615 whole entry, looked up): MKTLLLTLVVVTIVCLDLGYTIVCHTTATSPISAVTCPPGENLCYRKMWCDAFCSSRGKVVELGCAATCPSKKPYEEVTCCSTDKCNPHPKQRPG
Sequence of Dickkopf-related protein 1 (Homo sapiens) (O94907 whole entry, looked up): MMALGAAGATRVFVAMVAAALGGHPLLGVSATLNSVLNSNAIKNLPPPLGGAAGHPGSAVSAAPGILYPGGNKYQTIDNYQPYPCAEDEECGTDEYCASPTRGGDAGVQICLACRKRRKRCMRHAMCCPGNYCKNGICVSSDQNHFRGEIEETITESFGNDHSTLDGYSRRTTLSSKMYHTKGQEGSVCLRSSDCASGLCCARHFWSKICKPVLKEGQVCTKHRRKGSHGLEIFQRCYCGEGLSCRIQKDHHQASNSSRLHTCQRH
Sequence of Fibroblast growth factor 10 (Homo sapiens) (O15520 whole entry, looked up): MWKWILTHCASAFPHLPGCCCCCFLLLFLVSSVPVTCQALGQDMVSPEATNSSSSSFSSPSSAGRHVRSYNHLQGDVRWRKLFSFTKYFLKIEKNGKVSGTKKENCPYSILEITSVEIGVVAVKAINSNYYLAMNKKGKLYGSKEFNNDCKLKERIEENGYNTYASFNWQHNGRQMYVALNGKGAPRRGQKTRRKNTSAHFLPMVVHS

As for `COCCOC(=O)N1C(=O)[C@@]2(c3cc(C#CCNC(N)=O)ccc31)[C@H](C(=O)N1CCN(c3ncccn3)CC1)[C@H]1C(=O)O[C@H](c3ccccc3)[C@H](c3ccccc3)N1[C@@H]2c1ccc(OCCO)cc1`, the composite z-score in experiment [1] was 1.08; in experiment [2], 0.223; in experiment [3], 0.329; in [5] it was 1.01; in experiment [6], -0.0506; in experiment [7], 0.498. Also, the composite z-score in [8] was determined as 1.37; in [9], 0.204; in [10] it was 0.63; in [11] it was 1.01; in experiment [13] it was 0.188; in experiment [14] it was 0.392. The composite z-score in experiment [15] is 0.0615; in [16], 0.0031; in experiment [17] it was -0.315; in [18] it was 0.196; in experiment [19], 0.0481; in [20] it was 1.82. In addition, the z-score in [4] is -0.729 (inactive); in experiment [12], -0.801.
As to `CN1C(=O)C2C=CC(C(O)C3CC=CCC3)N(N(c3ccccc3)c3ccccc3)C2C1=O` (stereo not given), the composite z-score was 0.206 in experiment [1]; 0.244 in experiment [2]; 0.944 in [3]; -0.291 in experiment [5]; -1.64 in [6]; 0.664 in [7]. In addition, the composite z-score in experiment [8] is 0.184; in experiment [9] it was 0.175; in experiment [10] it was 1.87; in experiment [11], -1.02; in experiment [13], 0.411; in experiment [14], -0.549. In addition, the composite z-score in experiment [15] is -0.75; in experiment [16], 0.027; in [17], -0.0322; in experiment [18], -0.0446; in experiment [19], 0.533; in [20] it was 0.141. The z-score is 0.773 (inactive) in experiment [4] and -0.155 in experiment [12].
As for `CCCCCN1CC=CC23O[C@@H]4/C=C\CCC(C)OC(=O)C4[C@H]2C(=O)N(C(C)CO)[C@@H]3C1=O` (stereo not given in full), the composite z-score in experiment [1] was -0.472; in [2], -0.225; in [3], -0.327; in experiment [5] it was 0.171; in experiment [6] it was 0.0131; in [7] it was -0.601. Also, the composite z-score is -0.0103 in experiment [8]; -0.23 in experiment [9]; 0.908 in experiment [10]; 0.67 in experiment [11]; -0.441 in [13]; -0.213 in experiment [14]. Besides, the composite z-score in experiment [15] was -1.04; in experiment [16], -0.175; in [17], -0.282; in [18], -0.17; in experiment [19], -0.537; in experiment [20], -0.453. In addition, the z-score in [4] was 0.304 (inactive); in experiment [12], -0.862.
For the compound `C=CCN1C(=O)[C@@]2(CC=C)N=C(c3ccc(OCCCO)cc3)O[C@H]2c2ccccc21`, the composite z-score was found to be 1.66 in experiment [1]; 0.801 in experiment [2]; 1.08 in experiment [3]; 1.45 in [5]; 1.32 in [6]; 0.734 in [7]. The composite z-score came out at 1.41 in [8]; 1.14 in experiment [9]; 1.2 in [10]; 1.41 in [11]; 0.984 in experiment [13]; 3.11 in experiment [14]. The composite z-score in [15] is 0.0457; in experiment [16], 0.026; in experiment [17], -0.0886; in [18] it was 0.808; in [19] it was 1.62; in [20], 0.951. Besides, the values for the z-score in experiment [4] and in [12] were -1.63 (inactive) and -2.48, respectively.
For `COCCOC(=O)N1C(=O)[C@@]2(c3cc(C#Cc4ccc(OC)cc4)ccc31)[C@H](c1ccccc1OCCO)N1[C@H](c3ccccc3)[C@H](c3ccccc3)OC(=O)[C@H]1[C@@H]2C(=O)NC[C@H](O)c1ccccc1`, the composite z-score came to 1.23 in experiment [1]; 0.201 in [2]; 0.145 in experiment [3]; 1.14 in experiment [5]; 0.748 in experiment [6]; 0.544 in experiment [7]. For the same compound, the composite z-score in [8] is 1.43; in experiment [9] it was 0.696; in experiment [10] it was 0.53; in [11], 1.44; in experiment [13], 0.46; in [14], 1.03. The composite z-score in [15] is 0.427; in experiment [16], -0.0445; in experiment [17], 0.0469; in [18], 0.407; in experiment [19], 0.819; in experiment [20], 1.86. The z-score was -0.352 (inactive) in experiment [4] and -2.03 in experiment [12].
